Growth data for eight compounds are collected here from PubChem BioAssay (NCI).

Test systems include NCI-H23 lung; NCI-H226 lung; HOP-62 NSCLC; NCI-H460 lung; HOP-92 NSCLC; NCI-H522 lung; A549/ATCC NSCLC; 786-0 renal; COLO 205 colon; DU-145 prostate; K-562 leukemia; MALME-3M melanoma; MDA-MB-231 breast; RXF 393 renal; SF-268 CNS; SF-295 CNS; SF-539 CNS; UACC-257 melanoma; M14 melanoma; NCI-H322M lung.
Holding throughout (experiment): NCI-60 one-dose screen, 48 h (100 = growth as untreated, 0 = no growth, -100 = all killed)
What all share (conditions): 10 µM unless noted

This is part of a sample that, as a whole, favours compounds with a hit. Of some 83,000 tested, about 20% had one in any assay.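 Single-concentration screen, 48 h exposure, 96-well plates. Endpoint: percent growth. Below 10 = active.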 Values without a mark were called inactive. Calls of active or inactive are those of the source.

Turning to `CSc1ncccc1C(=O)OCC(=O)Nc1oc(C)c2c(C)n[nH]c(=O)c12`, the growth is 99.3% in the assay on NCI-H23 lung; 86.3% with NCI-H226 lung; 105% with HOP-62 NSCLC; 108% in the assay on NCI-H460 lung; 73.4% with HOP-92 NSCLC; 84.2% in the assay on NCI-H522 lung. Further, the growth with A549/ATCC NSCLC is 103%; in the assay with 786-0 renal, 91.6%; in the assay with COLO 205 colon, 122%; in the assay with DU-145 prostate it was 103%; in the assay on K-562 leukemia, 87.8%; in the assay on MALME-3M melanoma, 106%. Moreover, the growth in the assay on MDA-MB-231 breast is 109%; with RXF 393 renal, 92.1%; with SF-268 CNS, 105%; with SF-295 CNS, 95%; with SF-539 CNS it was 99.7%; in the assay on UACC-257 melanoma it was 103%. For the same compound, in the assay with M14 melanoma, the growth is 110%.

In the case of `Cc1ccc(-c2nc(N3CCN(CC(=O)Nc4ccc(Cl)cc4)CC3)c3ccccc3n2)cc1`, the growth was 94% in the assay with NCI-H23 lung; 92.9% in the assay with NCI-H226 lung; 103% with HOP-62 NSCLC; 114% in the assay on HOP-92 NSCLC; 83.6% in the assay with NCI-H522 lung; 77.4% in the assay with A549/ATCC NSCLC. The growth is 92.1% in the assay on 786-0 renal; 102% in the assay with COLO 205 colon; 88.7% in the assay with DU-145 prostate; 72.9% with K-562 leukemia; 101% with MALME-3M melanoma; 80.1% in the assay on MDA-MB-231 breast. The growth in the assay on RXF 393 renal was 74.9%; in the assay on SF-268 CNS, 83.9%; in the assay with SF-295 CNS it was 95.6%; in the assay on SF-539 CNS, 99.6%; in the assay with UACC-257 melanoma, 104%; with M14 melanoma, 99.1%.

Regarding `COc1cc(/C=C/c2ccccc2)cc(OC)c1`, the growth in the assay with NCI-H23 lung is 86.6%; with NCI-H226 lung it was 92%; with HOP-62 NSCLC, 108%; in the assay with NCI-H460 lung, 106%; in the assay with HOP-92 NSCLC, 69.9%; in the assay with NCI-H522 lung, 84.1%. Also, the growth was 95.4% in the assay with A549/ATCC NSCLC; 97.9% in the assay with 786-0 renal; 114% with COLO 205 colon; 94.3% in the assay with DU-145 prostate; 93% with K-562 leukemia; 105% in the assay on MALME-3M melanoma. Further, the growth in the assay with MDA-MB-231 breast is 91%; in the assay with RXF 393 renal, 118%; in the assay with SF-268 CNS it was 92.7%; with SF-295 CNS, 95.7%; in the assay with SF-539 CNS, 93.1%; in the assay with UACC-257 melanoma it was 103%. The growth in the assay on M14 melanoma is 101%.

In the case of `Cc1ccc(/C=C(\C#N)n2nc3cccc(F)c3n2)cc1`, the growth was 92.9% in the assay with NCI-H226 lung; 88.7% in the assay with NCI-H322M lung; 93.9% in the assay on HOP-62 NSCLC; 96.3% with NCI-H460 lung; 55.7% with HOP-92 NSCLC; 74.9% in the assay with NCI-H522 lung. The growth in the assay with A549/ATCC NSCLC was 97.7%; with 786-0 renal, 83.7%; with COLO 205 colon it was 122%; with DU-145 prostate, 97.8%; in the assay with K-562 leukemia, 80.5%; with MALME-3M melanoma, 93%. The growth was 98.3% in the assay with MDA-MB-231 breast; 89.7% in the assay with RXF 393 renal; 93.4% with SF-268 CNS; 92.8% in the assay on SF-295 CNS; 92.6% in the assay on SF-539 CNS; 97.7% in the assay on UACC-257 melanoma.

Take `CS(=O)(=O)Nc1cc(-c2ccc3ncnc(Nc4cccc(Cl)c4F)c3c2)cnc1Cl`: the growth was 56.6% with NCI-H23 lung; 49.2% with NCI-H226 lung; 54.7% in the assay with HOP-62 NSCLC; 41.5% in the assay on NCI-H460 lung; 13.3% in the assay on HOP-92 NSCLC; 53.8% with NCI-H522 lung. Also, the growth in the assay with A549/ATCC NSCLC is 67.4%; in the assay with 786-0 renal, 29.6%; in the assay on COLO 205 colon, 66.3%; with DU-145 prostate it was 63%; with K-562 leukemia it was 53.4%; in the assay with MALME-3M melanoma, 18.2%. For the same compound, the growth in the assay with MDA-MB-231 breast is 13.7%; in the assay with RXF 393 renal, -24% (active); in the assay on SF-268 CNS, 24.2%; in the assay with SF-295 CNS it was 34.7%; with SF-539 CNS, 27.8%; in the assay with UACC-257 melanoma, 40.1%. Moreover, in the assay with M14 melanoma, the growth was 50.1%.

In the case of `O=C(N/N=C/c1c(Cl)cccc1Cl)c1ccc(C(F)(F)F)nc1Nc1cccc(C(F)(F)F)c1`, the growth was -10.6% (active) in the assay with NCI-H23 lung; 14.2% in the assay with NCI-H226 lung; 28.2% in the assay on HOP-62 NSCLC; 7.11% (active) with NCI-H460 lung; 7.35% (active) in the assay with HOP-92 NSCLC; -3.43% (active) in the assay with NCI-H522 lung. Moreover, the growth in the assay with A549/ATCC NSCLC was 18.6%; in the assay with 786-0 renal, 8.61% (active); in the assay with COLO 205 colon it was -15.4% (active); in the assay with DU-145 prostate, 11.4%; in the assay on K-562 leukemia, -7.07% (active); in the assay on MALME-3M melanoma, 5.8% (active). Besides, the growth was 11.3% in the assay with MDA-MB-231 breast; 40.8% with RXF 393 renal; -2.71% (active) in the assay with SF-268 CNS; 13.7% in the assay with SF-295 CNS; 1.63% (active) in the assay on SF-539 CNS; 7.6% (active) with UACC-257 melanoma. In addition, in the assay on M14 melanoma, the growth is 23.6%.

Take `Brc1ccc2[nH]cc(-c3nc(-c4c[nH]c5ccncc45)cs3)c2c1`: the growth was -41.6% (active) in the assay with NCI-H23 lung; 89.7% with NCI-H226 lung; -79.1% (active) in the assay on HOP-62 NSCLC; -91.1% (active) in the assay with NCI-H460 lung; -34.3% (active) with HOP-92 NSCLC; -68.4% (active) in the assay with NCI-H522 lung. The growth was -77.6% (active) in the assay with A549/ATCC NSCLC; -91.3% (active) with 786-0 renal; -76.4% (active) with COLO 205 colon; -91.4% (active) with DU-145 prostate; -61.5% (active) with K-562 leukemia; -83.6% (active) with MALME-3M melanoma. Also, the growth in the assay with MDA-MB-231 breast was -84.4% (active); with RXF 393 renal, -91.8% (active); in the assay with SF-268 CNS it was -65.7% (active); in the assay with SF-295 CNS it was -84.8% (active); with SF-539 CNS it was -94.9% (active); in the assay on UACC-257 melanoma, -23.2% (active). Also, the growth in the assay with M14 melanoma is -73.3% (active).

Regarding `Cc1nc2ccccc2n1CC1C(=O)NC(=O)NC1=O`, the growth in the assay on NCI-H23 lung was 102%; with NCI-H226 lung, 114%; with HOP-62 NSCLC, 105%; in the assay on NCI-H460 lung, 111%; in the assay with HOP-92 NSCLC it was 97.8%; in the assay on NCI-H522 lung, 94.4%. For the same compound, the growth with A549/ATCC NSCLC is 96.4%; with 786-0 renal it was 103%; with COLO 205 colon, 115%; with DU-145 prostate, 117%; in the assay on K-562 leukemia it was 94.8%; in the assay with MALME-3M melanoma it was 106%. The growth with MDA-MB-231 breast was 114%; with RXF 393 renal, 123%; with SF-268 CNS it was 106%; in the assay on SF-295 CNS, 102%; in the assay with SF-539 CNS it was 100%; in the assay on UACC-257 melanoma it was 101%. In the assay with M14 melanoma, the growth is 110%.
